Reference: PubChem BioAssay AID2288 (National Center for Advancing Translational Sciences (NCATS), 2010)
In all, about 340,000 compounds went through this assay and fewer than 10 were called active. Inconclusive results (about 2%) are left out. The call rests on the fitted dose curve; in most records, active means well fitted curve in the direction sought with a large enough effect; inconclusive means small, poorly fitted or top-dose-only effect, or another doubt; inactive means no such curve, though single readings can be large or run the other way. Only a sample is shown.

Test: qHTS Assay for Modulators of miRNAs and/orActivators of miR-21;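 further: miR-21 action dims this reporter so a rising signal means less miR-21 action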
Conditions: HeLa miR-21 FLuc reporter, luciferase, 48 h; series mostly up to 38.3 µM
Text: MLSCN Grant: 1 R21 NS059478-01 Assay Provider: Qihong Huang, The Wistar Institute NCGC Assay Overview: MicroRNAs (miRNAs) are endogenously encoded small (~20-25 nucleotides), nonprotein-coding RNAs that are involved in post-transcriptional repression of target messenger RNAs (mRNAs) (Le and Hannon, 2004). Estimated to be involved in the regulation of 30% of all protein-coding mRNAs (Filipowicz et al., 2008), miRNAs play a significant role in many biological processes including cellular differentiation and tissue development (Ghildiyal and Zamore, 2009).
NCGC Assay Protocol Summary: Reagents: HeLa cells stably expressing firefly luciferase (FLuc) under the control of a CMV promoter (upstream) and a miR-21 binding sequence directly downstream of the gene. These cells endogenously express miR-21. Control compounds used were compound C3 (provided by collaborator), N6-phenyladenosine (MP Biomedicals, 0215379625), and DMSO. Assay Summary: 6uL of HeLa miR-21-FLuc cells in assay buffer (DMEM, Invitrogen #21063-029; 10% FBS, HyClone #SH30071.03) were dispensed at 2000cells/well (3.3 x 10^5 cells/mL) into Greiner solid-white TC-treated 1536-well plates using a Multidrop Combi (Thermo Fisher Scientific). Plates were incubated for one hour at 37 degree Celsius, 95% humidity, 5% CO2. These assay plates were then treated with 23nL of compound or DMSO using a Kalypsys pin tool, which allows for delivery of a 24-point titration of each compound to the assay plate, with a final compound concentration ranging from approximately 40uM to 5pM. Assay plates were then incubated for 48 hours. After incubation, plates were allowed to come to RT for one hour prior to delivery of 3uL of 3X luciferase detection reagent. After a 15 minute incubation to allow for cell lysis, luciferase activity was measured using a ViewLux CCD imager (PerkinElmer), with an average exposure time of 2-12 seconds. Keywords: NIH Roadmap, MLPCN, MLSMR, qHTS, miR-21, microRNA, firefly luciferase, FLuc.

outcome, inactive:
CCCN1CCN(CCCNC(=O)c2cnn(-c3ccc(C)cc3)c2-n2cccc2)CC1
CCCCN(CC)C(=O)c1c[nH]c2ccc(S(=O)(=O)Nc3cccc(OC)c3)cc2c1=O
Cc1c(-c2nc(-c3ccc4c(c3)OCO4)no2)nnn1-c1ccc(Br)cc1F
O=C(NCc1cccnc1)C(=O)NCC(c1cccnc1)N1CCN(c2ccccc2)CC1 (stereo unspecified)
Cc1ccccc1C(=O)NCc1nc(-c2ccc(Cl)cc2)no1
CCOc1ccc(NC(=O)Cn2c(=O)n(CCCC(=O)NCc3ccc4c(c3)OCO4)c(=O)c3ccccc32)cc1
CCOc1ccc(Nc2oc(/C=C/c3ccc(F)cc3)nc2C#N)cc1
CCOc1ccc(OCC)c(NC(=O)c2cc(C)nc3c2c(C)nn3-c2cccc(Cl)c2C)c1
COC(=O)c1ccc(NC(=O)CCc2c(C)nc3c(c(C)nn3-c3ccc(C)cc3)c2C)cc1
COc1cc(Cl)c(NC(=O)CC(C)S(=O)(=O)c2cc3c(cc2C)NC(=O)CO3)c(OC)c1 (stereo unspecified)
Cc1ccc(CN2CCc3nc(N4CCN(C)CC4)ncc3C2)cc1
CCOC(=O)c1ccc2c(c1)N(Cc1cccc(OC)c1)C(=O)c1ccccc1S2(=O)=O
COc1ccc(Cc2nc3ccc(C(=O)NCc4ccccc4C)cc3o2)cc1
CCOC(=O)c1c(C)[nH]c(CCC(=O)NCCCN2CCN(c3cccc(Cl)c3)CC2)c1C
Cc1ccc(SCC(=O)Nc2ccc3oc(-c4ccccc4F)nc3c2)cc1
CN(C(=O)CSc1nc2ccccc2n1Cc1ccccc1C#N)c1ccccc1
CCc1nnc(SCc2nc(-c3cccc(C)c3)oc2C)c2cc3sc(C)cc3n12
COc1ccccc1N1CCN(c2ncnc3onc(-c4ccc(F)cc4)c23)CC1
CC(C)Oc1ccc(CNC(=O)C2CCN(c3nc4ccccc4n(C)c3=O)CC2)cc1
CC(C)c1ccc(NS(=O)(=O)c2ccc3[nH]cc(C(=O)NC4CCCC4)c(=O)c3c2)cc1
Cc1ccc(-n2nc(C)c3c(C)cc(=O)n(CC(=O)Nc4ccc(C(C)C)cc4)c32)cc1
O=C(NCCCO)c1nn(-c2ccc(Cl)cc2)nc1CO
COc1ccccc1CNC(=O)CCCn1c(=O)c2ccccc2n(CC(=O)Nc2ccc(C)cc2Cl)c1=O
COc1cccc(-n2c(=O)c3c(C)c(C(=O)N(C)C)sc3n(Cc3cccc(C)c3)c2=O)c1
CCOc1cccc2sc(N3CCN(C(=O)C4CC4)CC3)nc12
CCc1nn(CC(=O)N2CCN(c3ccc(Cl)cc3)CC2)c(=O)c2cc3occc3n12
